The list is not random: actives were taken first. Their share in the collection is about 2.3%.
ADAM10 inh: human ADAM10 inhibitors, primary screen, biochemical, QFRET, HTS; Disintegrin and metalloproteinase domain-containing protein 10 (Homo sapiens), O14672; recombinant ADAM10, EDANS/DABCYL FRET peptide cleavage, 3 h; inhibition, % at 7 µM; 0.62% of 370,000 active; AID 720582, 2013;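 active = inhibition above a per-campaign cutoff equal to the mean of compounds falling between control-based bounds plus 3 SD, cut at about 20% in these data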;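 also: 0% = DMSO wells while the 100% control is not disclosed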
proKLK7 act: proKLK7 zymogen activators, primary screen, biochemical, fluorescence intensity. Kallikrein-7 (Homo sapiens), P49862. purified proKLK7, EDANS-DABCYL substrate fluorescence; 100% is mature enzyme control, 0% vehicle. activation, % at 7 µM. 0.9% of 370,000 active. AID 652039, 2013;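 active = activation above the mean of all tested compounds plus 3 SD, computed per campaign excluding outliers beyond control limits, cut at about 13% in these data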
ADAM17 inh: ADAM17 inhibitors, primary screen, biochemical, QFRET; recombinant ADAM17, EDANS/DABCYL FRET peptide cleavage; inhibition, % at 6.95 µM; 0.83% of 370,000 active;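 active = inhibition above the mean of compounds lying between control limits plus 3 SD, set per campaign, cut at about 8.5% in these data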;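 also: 0% = DMSO-only wells as the low control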
Target sequence (P78536 215-824 limits assumed): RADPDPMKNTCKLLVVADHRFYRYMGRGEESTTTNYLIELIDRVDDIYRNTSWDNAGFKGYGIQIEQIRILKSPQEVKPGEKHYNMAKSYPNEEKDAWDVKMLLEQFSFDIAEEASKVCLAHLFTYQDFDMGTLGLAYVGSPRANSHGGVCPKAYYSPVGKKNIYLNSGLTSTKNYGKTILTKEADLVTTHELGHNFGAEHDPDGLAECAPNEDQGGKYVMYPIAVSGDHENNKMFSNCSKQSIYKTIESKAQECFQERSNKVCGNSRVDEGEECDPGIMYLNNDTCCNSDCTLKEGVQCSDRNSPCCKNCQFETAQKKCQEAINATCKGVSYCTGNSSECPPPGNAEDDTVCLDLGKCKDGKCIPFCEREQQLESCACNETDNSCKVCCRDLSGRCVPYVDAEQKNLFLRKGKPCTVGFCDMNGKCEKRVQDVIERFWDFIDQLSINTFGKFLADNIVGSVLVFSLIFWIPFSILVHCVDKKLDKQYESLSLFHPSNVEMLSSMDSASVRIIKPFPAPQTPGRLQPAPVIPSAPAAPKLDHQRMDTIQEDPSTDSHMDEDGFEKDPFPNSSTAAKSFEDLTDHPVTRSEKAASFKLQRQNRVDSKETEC
V-ATPase pH: regulators of yeast V-ATPase proton pumping, primary screen, pHLuorin cytosolic pH fluorescence; S. cerevisiae; response, % at 10 µM; 0.37% of 350,000 active; AID 504577, 2011; in the data active = response mostly above about 7.3%, no sharp cut-off; inactive = mostly below about 5.4%; also: actives read high
ADAM10 confirm: human ADAM10 inhibitors, confirmation, biochemical, QFRET, triplicate | shares compounds with ADAM10 inh | ADAM10 QFRET peptide cleavage, EDANS fluorescence | inhibition, % at 6.95 µM | 1% of 2,100 active | AID 743208, 2013;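 active = inhibition above about 20% chosen separately for each screening run, limit read from the data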;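 also: 0% = DMSO wells and 100% = marimastat wells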
ADAM17 counter: ADAM17 inhibitors, counter-screen for ADAM10 exosite inhibitor project, biochemical, QFRET, high throughput; shares compounds with ADAM10 inh; ADAM17 QFRET peptide cleavage, EDANS fluorescence; inhibition, % at 6.95 µM; 0.5% of 2,100 active; AID 743214, 2013;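 active = mean triplicate inhibition above the solvent-only control wells' mean plus 3 SD, cut at about 12% in these data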;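 also: 0% = DMSO wells and 100% = marimastat wells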
ADAM10 counter: ADAM10 inhibitors, counter-screen for ADAM17 exosite inhibitor project, biochemical, FRET, human ADAM10; AID 743256, 2014; 47% of 2,900 active; shares compounds with ADAM17 inh; recombinant ADAM10, EDANS/DABCYL FRET peptide cleavage, 3 h; inhibition, % at 6.95 µM;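 active = mean inhibition over the triplicate runs exceeds the activity threshold set in the earlier primary screen, cut at about 20% in these data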;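 also: 0% = DMSO wells and 100% = marimastat wells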
ADAM17 confirm: ADAM17 inhibitors, hit retest, confirmation, biochemical, QFRET peptide cleavage; shares compounds with ADAM17 inh; recombinant ADAM17, EDANS/DABCYL QFRET peptide cleavage; inhibition, % at 6.95 µM; 65% of 2,900 active;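 active = mean inhibition across replicates above the hit cutoff set in the primary screen, cut at about 8.5% in these data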;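 also: 0% = DMSO wells and 100% = marimastat wells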
* hit, by the source's call.

`O=C(Cc1cccc2ccccc12)Nc1ccccc1C(=O)O` gave ADAM10 inh -13.8, proKLK7 act 0.1, ADAM17 inh -3.8 and V-ATPase pH -3.7.
For CC1(Cc2ccccc2OC(F)(F)F)C(=O)Nc2ccc(-c3ccsc3)cc21 (stereo not given) the results were ADAM10 inh 29.8*, proKLK7 act 0.4, ADAM17 inh 10.0*, ADAM10 confirm 7.7, ADAM17 counter 3.0, ADAM10 counter 23.9* and ADAM17 confirm 13.8*.
For CC(=O)c1cc(-c2cc3ccccc3o2)c(=O)n2c1CCC2 the results were ADAM10 inh -25.2, proKLK7 act 0.1 and ADAM17 inh -6.9.
CCOc1cc(S(=O)(=O)Nc2cc(C)cc(C)c2)ccc1Cl was read as ADAM10 inh 36.4*, proKLK7 act 0.3, ADAM17 inh 19.8*, V-ATPase pH 0.1, ADAM10 confirm 2.9, ADAM17 counter 0.8, ADAM10 counter 26.7* and ADAM17 confirm 14.7*.
`COc1ccc(F)cc1S(=O)(=O)Nc1ccc(C)cc1` gave ADAM10 inh 6.5, proKLK7 act 1.2, ADAM17 inh 10.7*, V-ATPase pH -1.9, ADAM10 counter 13.3 and ADAM17 confirm 6.8.
`Cc1cc(C)cc(NS(=O)(=O)c2ccc(NC(=S)NC(=O)c3ccc(Br)o3)cc2)c1` gave ADAM10 inh 20.5*, proKLK7 act 1.5, ADAM17 inh 10.6*, V-ATPase pH -4.3, ADAM10 confirm 10.4, ADAM17 counter 4.0, ADAM10 counter 29.1* and ADAM17 confirm 13.9*.
`Cc1ccc(NS(=O)(=O)c2ccc(NC(=O)CN(c3cc([N+](=O)[O-])ccc3C)S(C)(=O)=O)cc2)c(C)c1` gave ADAM10 inh 21.4*, proKLK7 act -0.3, ADAM17 inh 10.8*, V-ATPase pH -4.6, ADAM10 confirm 4.1, ADAM17 counter 1.3, ADAM10 counter 54.0* and ADAM17 confirm 27.8*.
Cc1ccccc1-n1c(SCC(=O)N/N=C/c2c(C)nn(-c3ccccc3)c2C)nc2ccccc2c1=O was read as ADAM10 inh 21.5*, proKLK7 act -0.4, ADAM17 inh 10.9*, V-ATPase pH 2.7, ADAM10 confirm 7.5, ADAM17 counter 1.9, ADAM10 counter 33.4* and ADAM17 confirm 15.8*.
For CC(C)(C)C(=O)OC12CCCN(C1)/C(=C/c1ccccc1)C2 (stereo not given) the results were ADAM10 inh -13.2, proKLK7 act -0.3 and ADAM17 inh 1.9.
`COC(=O)c1cc(NC(=O)Nc2cccc(Cl)c2)ccc1Cl` gave ADAM10 inh 20.2*, proKLK7 act -0.1, ADAM17 inh 8.2, V-ATPase pH 3.6, ADAM10 confirm 5.9 and ADAM17 counter 1.0.
CC(=O)N1CCc2cc(S(=O)(=O)NCCC(=O)NCc3ccccc3)ccc21 was read as ADAM10 inh 8.3, proKLK7 act 0.3 and ADAM17 inh 1.1.
`COc1cc(-c2nnc(COc3ccc4ccccc4c3)o2)cc(OC)c1OC` gave ADAM10 inh 20.8*, proKLK7 act 0.1, ADAM17 inh 10.1*, V-ATPase pH 2.0, ADAM10 confirm 8.0, ADAM17 counter 3.2, ADAM10 counter 22.4* and ADAM17 confirm 15.5*.
For CCN(c1ccc(NS(=O)(=O)c2cc(Cl)ccc2Cl)cc1)C(C)C the results were ADAM10 inh 24.2*, proKLK7 act 0.2, ADAM17 inh 11.2*, V-ATPase pH 5.3, ADAM10 confirm 2.5, ADAM17 counter 0.8, ADAM10 counter 13.3 and ADAM17 confirm 10.0*.
COc1cc(NC(=O)c2ccccc2)c(C)cc1NC(=O)CSc1nnc(-c2ccccc2F)n1-c1ccc(C)cc1 was read as ADAM10 inh 26.0*, proKLK7 act 0.5, ADAM17 inh 11.8*, ADAM10 confirm 11.5, ADAM17 counter 3.4, ADAM10 counter 30.8* and ADAM17 confirm 18.1*.
`Cc1cc(N2CCC(C)CC2)nc2ccccc12` gave ADAM10 inh -147.9 and ADAM17 inh -44.3.
For Cc1cc(C)c(CSc2ncc(-c3ccc([N+](=O)[O-])cc3)[nH]2)c(C)c1 the results were ADAM10 inh 34.4*, proKLK7 act 0.0, ADAM17 inh 11.0*, V-ATPase pH -4.8, ADAM10 confirm 12.0, ADAM17 counter 4.0, ADAM10 counter 41.1* and ADAM17 confirm 23.3*.
Screening CC(=O)Nc1nonc1NC(C)=O returned ADAM10 inh 2.4, proKLK7 act 0.4, ADAM17 inh 0.3 and V-ATPase pH 2.3.
Screening Cc1ccc(Nc2nnc(SCC(=O)c3ccc(Br)s3)s2)c(C)c1 returned ADAM10 inh 24.1*, proKLK7 act -0.1, ADAM17 inh 8.7*, V-ATPase pH 1.7, ADAM10 confirm 4.8, ADAM17 counter 2.2, ADAM10 counter 13.5 and ADAM17 confirm 9.9*.
Screening CCCCCCNC(=O)CC(c1ccccc1)c1cc(Br)ccc1O (stereo not given) returned ADAM10 inh 34.7*, proKLK7 act 0.0, ADAM17 inh 23.5*, V-ATPase pH 0.2, ADAM10 confirm 7.4, ADAM17 counter 2.7, ADAM10 counter 41.0* and ADAM17 confirm 22.4*.
Screening Cc1ccccc1C(=O)Oc1cccc(Nc2ncnc3ccccc23)c1 returned ADAM10 inh -5.4, proKLK7 act -0.9, ADAM17 inh 1.6 and V-ATPase pH -0.6.

Bioassay records: PubChem, several laboratories
